In test [1] the test system is Hepatitis C virus NS3 helicase. Put plainly: HCV NS3 helicase inhibitors, primary screen, biochemical, fluorescence polarization, LOPAC1280 library (AID 687035; in the data active means inhibition above about 37%). To be noted: Purified HCV NS3 helicase, Cy5-dT15 ssDNA binding fluorescence polarization; stronger effect = higher value; concentration not given here.
A short description of test [2]: Cy5 fluorescence quenching or enhancement artefacts, artefact control for HCV NS3 helicase inhibitor project, biochemical, LOPAC1280 (AID 687037). To be noted: Cy5-DNA-NS3h complex fluorescence interference counterscreen. (Counterscreens check selectivity or assay interference.)
Test [3] is described as follows: stimulators of nuclear beta-catenin in C2C12, primary screen, imaging, WNT3A-conditioned medium, mouse C2C12, NPC library (AID 1117326; in the data active means nuclear beta-catenin stimulation mostly above about 4.2%, no sharp cut-off; inactive means mostly below about 10%). As to conditions: stronger effect = higher value.
A short description of test [4]: stimulators of insulin release from INS-1E, primary screen, cell-based, 5 mM glucose, NPC library (AID 1117329;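 active means compound raises insulin release from rat beta cells at 5 mM glucose, no numeric limit stated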). As to conditions: rat INS-1E insulin secretion, at 10 µM, stronger effect = higher value.
Test [5] is described as follows: growth inhibition of GSK3B-pretreated HCT116 cells – cell-based, CellTiter-Glo, 0.2 to 20 µM (AID 1117336;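 active means compounds lowering colon cancer cell viability after pretreatment blocking the GSK3B kinase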). To be noted: HCT116 viability after GSK3B inhibitor, at 20 µM, stronger effect = higher value. (Cellular ATP, detected with luciferase, serves as a proxy for viable cell number.)
A short description of test [6]: inhibition of endothelial tube formation, primary screen, imaging, VEGF stimulated, CD31 staining, tube area, NPC library (AID 1117340;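 active means compound that reduces growth-factor-driven endothelial tube area in a mixed cell culture, no cutoff stated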). As to conditions: VEGF-stimulated ADSC/ECFC co-culture, at 10 µM, stronger effect = higher value.
A short description of test [7]: glucagon-like peptide 1 release enhancers, primary assay, NCI-H716 cell line, NPC library (AID 1117341;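 active means compound raises GLP1 secretion from the human gut endocrine cells, with no numeric limit stated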). To be noted: NCI-H716 cells, at 10 µM, stronger effect = higher value.
A short description of test [8]: HCT116 colon cancer cell growth inhibition, primary screen, CellTiter-Glo luminescence, NPC library (AID 1117342;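 active means compounds that lower survival of HCT116 colon cancer cells in the luminescence readout, no numeric limit stated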). To be noted: at 20 µM (top of the series).
Test [9] can be described thus: CellTiter-Glo luminescent readout of SW480 viability loss, NPC library primary (AID 1117343;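 active means compounds that lower viability of the colon cancer cells in the luminescence readout, with no numeric limit stated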). To be noted: CellTiter-Glo luminescence; at 20 µM (top of the series).
Test [10] in a line: decreased DLD-1 cellular survival, CellTiter-Glo luminescent readout, NPC compound collection, primary HTS (AID 1117346;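 active means compounds that lower survival of DLD-1 colon cancer cells in the luminescence readout, no cutoff given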). As to conditions: DLD-1 viability, CellTiter-Glo luminescence; at 20 µM (top of the series).
Test [11] concerns the target 6-phosphogluconate dehydrogenase, decarboxylating (Homo sapiens) (UniProt P52209). The test can be described thus: 6PGD enzyme inhibitors, primary screen, biochemical, human, recombinant enzyme, NADPH absorbance (AID 1159550;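 active means at least 20% inhibition of 6-phosphogluconate dehydrogenase activity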). As to conditions: recombinant 6PGD, NADPH absorbance 341 nm; at 10 µM; stronger effect = higher value.
Test [12] can be described thus: Cy5 fluorescence interference with SSB-bound oligo, artefact control for HCV NS3 helicase inhibitor project, biochemical, NIH Clinical Collection, E. coli SSB (AID 743268).
Test [13] has as its system Hepatitis C virus NS3 helicase. Put plainly: HCV NS3 helicase inhibitors, primary screen, biochemical, fluorescence polarization, NIH Clinical Collection (AID 743270). To be noted: NS3 helicase binding to Cy5-dT15 DNA, stronger effect = higher value, concentration not given here. (In general: Fluorescence polarisation rises when a labelled molecule tumbles more slowly, as on binding a larger partner.)

The target of test [14] is Single-stranded DNA-binding protein (Escherichia coli (strain K12)) (UniProt P0AGE0). The test can be described thus: E. coli SSB displacement from DNA, counter-screen for HCV NS3 helicase inhibitor project, biochemical, fluorescence polarization, NIH Clinical Collection (AID 743271; in the data active means inhibition above about 28%). As to conditions: stronger effect = higher value, concentration not given here.
The nature of test [15]: fluorescence interference in NS3h assay format, artefact control for HCV NS3 helicase inhibitor project, biochemical, NIH Clinical Collection (AID 743272).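 Further: HCV NS3 helicase with a Cy5 labelled single stranded DNA probe.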 As to conditions: fluorescence interference counterscreen, stronger effect = lower value.
For test [16], the system named is Neuropilin-2 / VEGF-C interaction (human). The test can be described thus: inhibitors of NRP2–VEGF-C binding, biochemical, microplate binding format, z-score (AID 743281). To be noted: microplate NRP2/VEGF-C binding assay; stronger effect = lower value.
The nature of test [17]: liver-stage malaria parasite growth inhibition, primary screen, cell-based, HepG2, luciferase luminescence, HepG2 viability (AID 624349; in the data active means parasite load remaining mostly below about 12%, no sharp cut-off; inactive means mostly above about 10%;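 further: 100% = mean of DMSO negative control wells on the same plate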). As to conditions: P. berghei liver stage in HepG2, luciferase luminescence, concentration not given here; parasite load remaining: stronger effect = lower value; viability: measured here: HepG2 viability without parasites.
Test [18] has as its target Calcium-dependent protein kinase 1 (Plasmodium falciparum (isolate 3D7)) (UniProt P62344). Put plainly: PfCDPK1 kinase inhibitors, biochemical, TCAMS library (AID 1159585; cut-off not given, nearly all actives have IC50 up to about 0.98 µM;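 further: inhibitors leave more ATP so luminescence rises with inhibition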). To be noted: recombinant PfCDPK1, Kinase-Glo ATP depletion luminescence.
Test [19] has as its target Plasmodium falciparum protein kinase 6 (PK6, PF3D7_1337100) (UniProt Q8IDW1). The test can be described thus: PfPK6 kinase inhibitors, biochemical, TCAMS library (AID 1159586). To be noted: recombinant PfPK6, Kinase-Glo ATP depletion luminescence.

“And” between values parts separate entries of the source, which are not always exact repeats. Equal values may be shown once. For some of these results: Measured potencies and affinities stand elsewhere. The source made the active and inactive calls. Unless noted, how the calls were made is not given here.

Consider six compounds from PubChem BioAssay.

6-phosphogluconate dehydrogenase, decarboxylating (Homo sapiens), sequence (P52209 whole entry, looked up): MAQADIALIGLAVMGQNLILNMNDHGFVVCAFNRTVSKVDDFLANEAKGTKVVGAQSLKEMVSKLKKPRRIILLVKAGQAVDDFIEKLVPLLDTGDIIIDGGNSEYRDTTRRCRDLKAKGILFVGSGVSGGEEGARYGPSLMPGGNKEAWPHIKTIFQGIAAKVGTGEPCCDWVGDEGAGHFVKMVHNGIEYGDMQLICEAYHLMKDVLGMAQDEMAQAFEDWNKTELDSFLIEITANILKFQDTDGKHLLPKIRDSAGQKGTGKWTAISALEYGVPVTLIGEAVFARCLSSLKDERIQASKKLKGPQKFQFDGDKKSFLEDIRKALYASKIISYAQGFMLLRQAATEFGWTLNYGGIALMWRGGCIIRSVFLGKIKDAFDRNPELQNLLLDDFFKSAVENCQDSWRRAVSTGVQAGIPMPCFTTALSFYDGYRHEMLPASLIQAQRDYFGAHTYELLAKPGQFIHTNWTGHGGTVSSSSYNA
Plasmodium falciparum protein kinase 6 (PK6, PF3D7_1337100), sequence (Q8IDW1 1-305): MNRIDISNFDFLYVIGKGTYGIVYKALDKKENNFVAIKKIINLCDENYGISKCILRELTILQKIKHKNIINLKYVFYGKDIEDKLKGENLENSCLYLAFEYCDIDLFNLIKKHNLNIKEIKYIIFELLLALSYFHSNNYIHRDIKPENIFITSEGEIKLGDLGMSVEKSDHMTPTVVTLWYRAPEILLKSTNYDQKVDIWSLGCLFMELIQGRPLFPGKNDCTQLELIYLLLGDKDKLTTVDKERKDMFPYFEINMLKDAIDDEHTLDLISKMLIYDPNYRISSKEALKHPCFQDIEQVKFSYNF
Calcium-dependent protein kinase 1 (Plasmodium falciparum (isolate 3D7)), sequence (P62344 whole entry, looked up): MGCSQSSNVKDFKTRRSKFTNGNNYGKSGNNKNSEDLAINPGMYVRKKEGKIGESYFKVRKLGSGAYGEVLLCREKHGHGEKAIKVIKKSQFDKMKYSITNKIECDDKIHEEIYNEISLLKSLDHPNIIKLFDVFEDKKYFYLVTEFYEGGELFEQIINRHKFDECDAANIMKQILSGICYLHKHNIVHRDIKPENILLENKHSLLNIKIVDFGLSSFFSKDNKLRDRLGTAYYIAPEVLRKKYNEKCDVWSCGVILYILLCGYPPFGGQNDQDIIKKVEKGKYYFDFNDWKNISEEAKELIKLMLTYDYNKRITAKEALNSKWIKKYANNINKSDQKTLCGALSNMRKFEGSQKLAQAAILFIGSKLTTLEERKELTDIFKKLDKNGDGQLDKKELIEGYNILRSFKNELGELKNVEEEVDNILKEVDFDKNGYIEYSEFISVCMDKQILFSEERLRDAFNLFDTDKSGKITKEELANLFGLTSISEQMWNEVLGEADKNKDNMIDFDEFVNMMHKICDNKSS

In general, inhibition refers to the drop in the measured response relative to a control, in per cent. On to `CN(C)C(=O)Oc1cccc([N+](C)(C)C)c1`, for which the inhibition in [1] was -5% (inactive); in test [11], -2.26% (inactive). For the same compound, the fluorescence ratio (interference) in test [2] is 1 (inactive). Further, the nuclear beta-catenin stimulation in test [3] (at 10 µM) is 1% (inactive); in test [3] (stimulation, at 2 µM), 5.2%. In test [4], the insulin secretion stimulation is -0.9% (inactive). In addition, the viability decrease in [5] was 10% (inactive). In [6], the tube area decrease was -12.9% (active). In test [7], the GLP1 secretion stimulation is 1.3% (inactive). Also, the inhibition of viability in [8] is 2.9% (inactive). Besides, the viability decrease (inhibition) is -16.1% (inactive) in [9] and -5.8% (inactive) in test [10].
As to `CN1CCN(CCCN2c3ccccc3Sc3ccc(Cl)cc32)CC1`, the inhibition in test [1] is -3% (inactive); in test [13], -1.19% (inactive); in test [14] it was 9.14% (inactive); in test [11], 5.8% (inactive). The fluorescence ratio (interference) in test [2] was 1 (inactive). For the same compound, the fluorescence ratio in test [12] was 0.78 (active); in test [15], 0.71 (active). For the same compound, in test [16], the z-score was 0.742 (inactive). Also, the nuclear beta-catenin stimulation in test [3] (at 10 µM) was 19.8% (inactive); in test [3] (stimulation, at 2 µM), 0.2%. Besides, the insulin secretion stimulation in test [4] was 3.6% (inactive). In test [5], the viability decrease is 13% (inactive). Besides, the tube area decrease in [6] was 47.3% (active). In addition, the GLP1 secretion stimulation in test [7] was 17.2% (inactive). In [8], the inhibition of viability is 86% (active). The viability decrease (inhibition) in [9] is 137% (active); in test [10], 94.4% (active).
As a reminder, the viability is a read-out of living cells in per cent, often relative to untreated cells. In the case of `CN(C)c1ccc2nc3ccc(=[N+](C)C)cc-3sc2c1`, the parasite load remaining in test [17] was 0.205% (inactive). In [17], the viability was determined as 47.9%. Besides, the nuclear beta-catenin stimulation is 3.1% (inactive) in [3] (at 10 µM) and 2.2% in test [3] (stimulation, at 2 µM). Also, in test [4], the insulin secretion stimulation was -1.1% (inactive). Further, the viability decrease in test [5] was 98.6% (active). Further, in test [6], the tube area decrease was 103% (active). Also, the GLP1 secretion stimulation in test [7] is 280% (active). For the same compound, the inhibition of viability in [8] is 97.8% (active). Moreover, the viability decrease (inhibition) is 65.3% (active) in test [9] and 44.2% (inactive) in test [10].
For `Cc1c(Nc2ncccc2C(=O)O)cccc1C(F)(F)F`, the parasite load remaining in test [17] was 99.9% (inactive) and 46.5% (inactive). In [17], the viability is 95.4% and 105%. The nuclear beta-catenin stimulation in test [3] (at 10 µM) is 4.9% (inactive); in [3] (stimulation, at 2 µM), -0.2%. Moreover, the insulin secretion stimulation in test [4] was -1.5% (inactive). Further, in [5], the viability decrease is -24.9% (inactive). Besides, the tube area decrease in [6] was 5.8% (inactive). Besides, the GLP1 secretion stimulation in [7] was -1.7% (inactive). Further, the inhibition of viability in test [8] was 0.73% (inactive). In addition, the viability decrease (inhibition) in test [9] was 75.8% (active); in test [10], 21.9% (inactive).
Take `COc1ncnc(NS(=O)(=O)c2ccc(N)cc2)c1OC`: the parasite load remaining in [17] was 74.2% (inactive) and 31.5% (inactive) and 37.8% (inactive). In addition, the viability in test [17] is 68.7% and 97% and 73.5%. In addition, the nuclear beta-catenin stimulation in test [3] (at 10 µM) was 4.7% (inactive); in test [3] (stimulation, at 2 µM) it was 3.5%. The insulin secretion stimulation in test [4] is 0.1% (inactive). The viability decrease in [5] is -6.5% (inactive). Besides, in [6], the tube area decrease was -10.7% (inactive). In addition, the GLP1 secretion stimulation in [7] is 8.3% (inactive). Besides, the inhibition of viability in [8] is -1.93% (inactive). For the same compound, the figures for the viability decrease (inhibition) in [9] and in test [10] were -16.8% (inactive) and -22.2% (inactive), respectively.
Consider `Cc1nc(N)nc(N)c1-c1ccc(Cl)c(Cl)c1`, for which the nuclear beta-catenin stimulation in test [3] (at 10 µM) was 42.9% (active); in test [3] (stimulation, at 2 µM), 55.1%. The insulin secretion stimulation in test [4] was 1.95% (inactive). The viability decrease in test [5] is 101% (active). In test [6], the tube area decrease is -11.8% (inactive). Besides, the GLP1 secretion stimulation in test [7] was 2.8% (inactive). The inhibition of viability in test [8] is 95.5% (active). In addition, the viability decrease (inhibition) in test [9] is 131% (active); in test [10] it was 68.5% (active). For the same compound, the result in [18] and in test [19] was inactive.
